PubChem BioAssay (NCI)
Compounds without any hit were thinned out: in the full panel of roughly 83,000, 20% have a hit.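 For each line, cells grew in 96-well plates with the test compound present at a single concentration for 48 hours.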 Activity calls are given as the source filed them. How the source made its calls: active means growth percent below 10; inactive means the rest.

Experiments:
Assay in all cases: NCI-60 one-dose screen, 48 h (100 = growth as untreated, 0 = no growth, -100 = all killed)
Conditions in all cases: 10 µM unless noted
SK-MEL-2 melanoma = tested on: SK-MEL-2 melanoma
EKVX NSCLC = tested on: EKVX NSCLC
SN12C renal = tested on: SN12C renal
UO-31 renal = tested on: UO-31 renal
TK-10 renal = tested on: TK-10 renal
ACHN renal = tested on: ACHN renal
CAKI-1 renal = tested on: CAKI-1 renal
A498 renal = tested on: A498 renal
CCRF-CEM leukemia = tested on: CCRF-CEM leukemia
MOLT-4 leukemia = tested on: MOLT-4 leukemia

Measured: growth

CCN(CC)CCOc1ccc2c(-c3ccccc3)c(-c3ccc(OC)cc3)c(=O)oc2c1
inactive: SK-MEL-2 melanoma 51.6% | EKVX NSCLC 83.9% | SN12C renal 68.5% | UO-31 renal 62.6% | TK-10 renal 75.9% | ACHN renal 75.3% | CAKI-1 renal 71.9% | A498 renal 70.2% | CCRF-CEM leukemia 75.3% | MOLT-4 leukemia 35.4%

c1csc(-c2cn3nc(-c4c[nH]c5ccccc45)sc3n2)c1
inactive: SK-MEL-2 melanoma 37.2% | EKVX NSCLC 36% | SN12C renal 34.2% | UO-31 renal 30.7% | TK-10 renal 50.5% | ACHN renal 42.2% | CAKI-1 renal 29.8% | A498 renal 20.8% | CCRF-CEM leukemia 10.7% | MOLT-4 leukemia 27.2%

Cn1cc(-c2nc3c(F)cc4[nH]ncc4c3c3c2CCCC3)c(C(F)(F)F)n1
active: A498 renal -15.1% | CCRF-CEM leukemia -8.03% | MOLT-4 leukemia -18.9%
inactive: SK-MEL-2 melanoma 49.2% | EKVX NSCLC 38.3% | SN12C renal 49.4% | UO-31 renal 18.1% | TK-10 renal 24.7% | ACHN renal 28.4% | CAKI-1 renal 18.6%

Oc1c(CN2CCC(N3CCOCC3)CC2)cc(Cc2cc(CN3CCC(N4CCOCC4)CC3)c(O)c3ncccc23)c2cccnc12
active: MOLT-4 leukemia 6.57%
inactive: SK-MEL-2 melanoma 53.7% | EKVX NSCLC 24.9% | SN12C renal 29.1% | UO-31 renal 17.9% | TK-10 renal 42.3% | ACHN renal 23.5% | CAKI-1 renal 13.2% | A498 renal 69.1% | CCRF-CEM leukemia 12.6%

C/C(Cc1ccc(Cl)cc1)=C(\c1ccc(OCCN2CCCCCC2)cc1)c1ccc(OC(=O)c2ccccc2)cc1
inactive: SK-MEL-2 melanoma 77.4% | EKVX NSCLC 78.8% | SN12C renal 11.2% | UO-31 renal 24% | TK-10 renal 67% | ACHN renal 68.9% | CAKI-1 renal 52.6% | A498 renal 76.1%
active: CCRF-CEM leukemia -4.75% | MOLT-4 leukemia 9.42%

CC[C@H](Nc1nc(N)nc(C)c1C#N)c1nc2cccc(CN(C)c3ncc(C(=O)NO)cn3)c2c(=O)n1-c1ccccc1
active: SK-MEL-2 melanoma -5.85% | SN12C renal 2.71% | UO-31 renal -4.88% | TK-10 renal -21.8% | A498 renal -40% | MOLT-4 leukemia 9.84%
inactive: EKVX NSCLC 35.3% | ACHN renal 24% | CAKI-1 renal 18.1%

CSc1ccc(N2C(=N)C(=S)N(c3ccc(C)cc3)C2=O)cc1
inactive: SK-MEL-2 melanoma 118% | EKVX NSCLC 93.9% | SN12C renal 94% | UO-31 renal 75.5% | TK-10 renal 109% | ACHN renal 88.2% | CAKI-1 renal 82.7% | A498 renal 104% | CCRF-CEM leukemia 80.6% | MOLT-4 leukemia 89.8%

COC(=O)[C@@]12CC=C(C)[C@]3(C[C@H](c4ccoc4)OC3=O)[C@H]1C=C[C@@H](O)[C@@]2(O)C(=O)OC
inactive: SK-MEL-2 melanoma 84.6% | EKVX NSCLC 94.7% | SN12C renal 104% | UO-31 renal 82.7% | TK-10 renal 80.3% | ACHN renal 105% | CAKI-1 renal 85.1% | A498 renal 109% | CCRF-CEM leukemia 111% | MOLT-4 leukemia 106%

O=c1cc(CNc2cc(F)cc(F)c2)c2ccc(I)cc2[nH]1
active: A498 renal 3.87%
inactive: SK-MEL-2 melanoma 39.2% | EKVX NSCLC 44% | SN12C renal 51.7% | UO-31 renal 39.7% | TK-10 renal 53.3% | ACHN renal 36.3% | CAKI-1 renal 26.6% | CCRF-CEM leukemia 14.8% | MOLT-4 leukemia 28.1%

CNC(=O)c1cc(Oc2ccc3c(c2)sc2nc(-c4ccc(NC(=O)[C@@H](NC(=O)OC)C(C)C)cc4)cn23)ccn1
inactive: SK-MEL-2 melanoma 59.6% | EKVX NSCLC 66.3% | SN12C renal 72.2% | UO-31 renal 52.5% | TK-10 renal 85.4% | ACHN renal 83.3% | CAKI-1 renal 77.1% | A498 renal 68.5% | CCRF-CEM leukemia 23.5% | MOLT-4 leukemia 23.8%

CNCC[C@H](Oc1cccc2ccccc12)c1cccs1
inactive: SK-MEL-2 melanoma 104% | EKVX NSCLC 78.9% | SN12C renal 79.1% | UO-31 renal 63.7% | TK-10 renal 90% | ACHN renal 96.9% | CAKI-1 renal 88.4% | A498 renal 111% | CCRF-CEM leukemia 91.9% | MOLT-4 leukemia 50.4%

O=S(=O)(NCCNc1nccc(-c2c(-c3ccc(F)c(O)c3)nc3sccn23)n1)c1ccc(Cl)cc1
active: SK-MEL-2 melanoma -31.6% | MOLT-4 leukemia 1.03%
inactive: EKVX NSCLC 36.6% | SN12C renal 26.3% | UO-31 renal 11.6% | TK-10 renal 44.8% | ACHN renal 19.8% | CAKI-1 renal 19.5% | A498 renal 30.8%

CCN(CC)CCCNc1cc(OC)c(OC)c2cccnc12
inactive: SK-MEL-2 melanoma 88.1% | EKVX NSCLC 100% | SN12C renal 57.3% | UO-31 renal 46.6% | TK-10 renal 98.9% | ACHN renal 42.3% | CAKI-1 renal 52.5% | CCRF-CEM leukemia 74.6% | MOLT-4 leukemia 52.8%

O=Nc1ccc(NC(=O)Nc2ccc([N+](=O)[O-])cc2)cc1
inactive: SK-MEL-2 melanoma 116% | EKVX NSCLC 96% | SN12C renal 94.9% | UO-31 renal 85.8% | TK-10 renal 99.7% | ACHN renal 94.7% | CAKI-1 renal 97.1% | A498 renal 84% | MOLT-4 leukemia 88.6%
